Screens: PubChem BioAssay, National Center for Advancing Translational Sciences (NCATS)
NS1 inh: influenza NS1 inhibition | 270,000 tested, 0.4% active | AID 2326 | Potency, µM (top dose mostly 46.1 µM); calls by dose curve; note: actives are rising curves; nearly all actives have a fitted effect of over 50% in size
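Read-out: OD600 growth recovery of NS1-expressing budding yeast. Cells grown overnight at 30C in -URA glucose medium, washed, resuspended and diluted 1:100 in 2% galactose assay medium, pH 6.0. Same strain lacking NS1 served as positive control.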
SARS PLpro yeast: SARS-CoV PLP inhibition in yeast. S. cerevisiae expressing SARS-CoV PLpro, growth rescue. Potency, µM (doses to about 32.9 µM), actives largely listed as activators. 330,000 tested, 0.19% active; calls by dose curve; note: nearly all actives have a fitted effect of over 55% in size
Shiga inhibitor: Shiga toxin inhibition; Vero cells, Shiga toxin protein synthesis inhibition reporter; inhibition, % at 38.7 µM; 290,000 tested, 9.2% active; AID 2315; in the data active = inhibition mostly above about 28%, no sharp cut-off; inactive = mostly below about 43%
Pf growth 48h: P. falciparum growth inhibition at 48 hours (one generation). 310,000 tested, 5.9% active. AID 504832. Potency, µM (series often up to 28.7 µM), usual class: inhibitors. P. falciparum luciferase growth in erythrocytes, 48 h
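Luciferase-expressing P. falciparum in infected erythrocytes (2% hematocrit, 0.1% parasitemia final) in RPMI 1640/0.5% Albumax were exposed to compound for 48 hours at 37 C, 5% CO2; growth read as luminescence.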
Pf growth 96h: inhibits malaria parasite growth, 96 h; P. falciparum luciferase reporter growth, 96 h; 320,000 tested, 6.9% active; Potency, µM (titrated, usually from 28.7 µM), usual class: inhibitors
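Two parasite generations (96 h, 37 C, 5% CO2) of compound exposure in infected erythrocytes (0.05% parasitemia, 2% hematocrit). Luciferase-reporter P. falciparum; decreased luminescence indicates inhibited growth, aimed at apicoplast-acting delayed death.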
Cycloheximide cs: affects cycloheximide protein synthesis inhibition readout, counter-screen; AID 2314; 300,000 tested, 12% active; cell reporter, cycloheximide protein synthesis inhibition counterscreen; max response, %; in the data active = max response mostly above about 13%, no sharp cut-off; inactive = mostly below about 14%; note: read at 38.3 µM for the half of the compounds with a filed dose
Of the large screens only hits and unclear results are named; the others gave an inactive call. In the library only some 21% were active in any assay of this set; here they are far more common. Unless noted, calls come from the whole dose curve; as a rule, active = well fitted inhibition curve with a large enough effect; inconclusive = small, poorly fitted or top-dose-only effect, or another doubt; inactive = no such curve, though single readings can be large or run the other way.

C=C1CCN(C(Cc2ccccc2)C(=O)NCc2ccc(Cl)cc2)S(=O)(=O)c2ccccc21 (configuration not stated)	none (no result: NS1 inh, SARS PLpro yeast, Pf growth 48h, Pf growth 96h)
COc1ccc(C(=O)NCC2CCCO2)cc1OC (configuration not stated)	none
S=c1[nH]c(-c2ccc(Br)cc2)cn1CCc1ccccc1	Pf growth 48h inconclusive, Pf growth 96h 13µM (no result: NS1 inh)
O=C(Cc1c(F)cccc1Cl)Nc1nccs1	Pf growth 96h 14.7µM
Cc1cccc(C(=O)Nc2ccc3c(c2)CC2(C(=O)N(C)C(=O)N(C)C2=O)C2CCCN32)c1 (configuration not stated)	Pf growth 48h inconclusive, Pf growth 96h 8.3µM
O=C1C(=O)N(CCN2CCOCC2)C(c2ccccc2)/C1=C(\O)c1ccc2c(c1)OCCO2 (configuration not stated)	Shiga inhibitor 23, Cycloheximide cs 36
CN(CC1CCCO1)S(=O)(=O)c1ccc(C(=O)Nc2nnc(-c3ccccc3)o2)cc1 (configuration not stated)	Pf growth 48h inconclusive, Pf growth 96h inconclusive
C#CCOC(=O)c1cc(Cl)c(=O)n(Cc2ccc(Cl)cc2Cl)c1	Pf growth 48h inconclusive
C/C(=N\NC(=O)c1ccccc1O)C1C(=O)c2ccccc2C1=O	Pf growth 96h inconclusive, Cycloheximide cs 29.4 (no result: Pf growth 48h)
Cc1onc(-c2ccccc2)c1C(=O)NN1CCOCC1	none (no result: NS1 inh, Shiga inhibitor, Pf growth 48h, Pf growth 96h, Cycloheximide cs)
COc1ccc(C2CCCCCN2Cc2nc3ccccc3c(=O)n2CC(N)=O)cc1 (configuration not stated)	Pf growth 96h inconclusive
OC(Cc1cccnc1)(Cc1cccnc1)c1cc2ccccc2[nH]1	none
Cc1cccc(-c2ocnc2C(=O)Nc2ccccc2NC(=O)c2ccccn2)c1	Pf growth 48h inconclusive, Pf growth 96h inconclusive
Cc1ccc(NC(=O)c2ccc(Cl)cc2Cl)cc1O	Shiga inhibitor 94, Cycloheximide cs 39
CCn1cc(CNC(=O)c2ccc3nc(Cc4ccccc4F)oc3c2)cn1	NS1 inh inconclusive, Cycloheximide cs 32
CC1CN(S(=O)(=O)c2cc(C(=O)NCCC3=CCCCC3)ccc2Cl)CC(C)O1 (configuration not stated)	Pf growth 48h 10µM, Pf growth 96h inconclusive (no result: NS1 inh, Shiga inhibitor, Cycloheximide cs)
Cc1c(C)n(C)c2ccc(C(=O)NCCCN3CCCCC3C)cc12 (configuration not stated)	Pf growth 96h 6.57µM
Cc1ccc(C(=O)Nc2ccc3c(c2)OCO3)cc1NC(=O)c1ccco1	Shiga inhibitor 74, Cycloheximide cs 27 (no result: NS1 inh)
CC1(C)Oc2cc3oc(=O)ccc3cc2C[C@@H]1O	none (no result: NS1 inh, Shiga inhibitor, Pf growth 48h, Pf growth 96h, Cycloheximide cs)
CCN(CC)CCCN1C(=O)C(=O)/C(=C(/O)c2ccc(OC)c(Cl)c2)C1c1ccco1 (configuration not stated)	Pf growth 96h inconclusive
C/C(CC(=O)Nc1ccc(Cl)c(C(F)(F)F)c1)=N\NC(N)=S	Cycloheximide cs 19.7
S=C1NC[C@H](c2ccccc2)N1CC1CCCCC1	Pf growth 48h inconclusive, Pf growth 96h 8.3µM
COc1ccc(C(=O)N(C)C2CCCCC2)cc1S(=O)(=O)N1CCOCC1	Pf growth 48h inconclusive, Pf growth 96h inconclusive (no result: NS1 inh, Shiga inhibitor, Cycloheximide cs)
O=[N+]([O-])c1cc(S(=O)(=O)N2CCCC2)ccc1OCc1ccccc1	Cycloheximide cs 28.3
CCc1cc(C(=O)c2ccc(Br)cc2)c(NC(=O)CN(CC)CC)s1	Pf growth 48h 5.86µM, Pf growth 96h 8.28µM
C/C(CC(=O)Nc1ccc(Cl)cc1Cl)=N\NC(=O)C(=O)N1CCCC1	none (no result: NS1 inh)
C=CCN(c1ccccc1)S(=O)(=O)c1cc2c(cc1C)N(C)CCO2	Pf growth 48h inconclusive, Pf growth 96h inconclusive
Cc1ccc(S(=O)(=O)NNC(=S)Nc2ccc(Cl)cc2)cc1	none
COc1ccc(NC(=O)COC(=O)c2c3c(nc4ccccc24)CCCC3)cc1Cl	Pf growth 48h 12µM (no result: Pf growth 96h)
CC(=O)Nc1nonc1-n1nnc(C(=O)NCc2ccccc2)c1C	Pf growth 96h 2.3µM
Cc1ccc(S(=O)(=O)N2CCCCC2)cc1C(=O)Nc1ccccn1	Pf growth 48h 3.3µM, Pf growth 96h 2.1µM
COc1ccccc1CCNC(=O)C(=O)NCC1OCCN1S(=O)(=O)c1cccs1 (configuration not stated)	Shiga inhibitor 25, Pf growth 96h inconclusive, Cycloheximide cs 34
O=c1c2ccccc2c(-c2cccc(C(F)(F)F)c2)nn1-c1ccccc1	Pf growth 48h inconclusive, Pf growth 96h 9.3µM
COc1ccc(C(=O)CSc2n[nH]c(=O)n2Cc2ccco2)cc1	Shiga inhibitor 44, Pf growth 48h inconclusive, Cycloheximide cs 32
NC(=O)C1CCN(C(=O)CCC(=O)c2ccc(Br)cc2)CC1	none
CCc1ccc(-c2nc(CN3CCC(C(=O)NCCN(CC)c4ccccc4)CC3)c(C)o2)cc1	Pf growth 48h inconclusive
CC1CCN(CC(=O)Nc2ccc(C(=O)N3CCCCC3)cc2)CC1	Pf growth 96h 3.3µM
O=C1CC(NCc2ccc3c(c2)OCO3)C(=O)N1CCc1ccccc1 (configuration not stated)	none (no result: Pf growth 96h)
COC(=O)c1cccc(NC(=O)c2cccnc2)c1	none
CC1=NN(C(=O)c2ccco2)C(O)(c2ccccc2)C1 (configuration not stated)	Shiga inhibitor 80, Pf growth 48h inconclusive, Pf growth 96h inconclusive, Cycloheximide cs 45
COc1ccc(S(=O)(=O)NCCCC(=O)Nc2ccc(Sc3ccc(N)cc3)cc2)cc1	none (no result: NS1 inh, SARS PLpro yeast, Pf growth 48h, Pf growth 96h)
Cc1ccc(C(=O)NC2CCN(CC(=O)Nc3ccccc3Cl)CC2)cc1	SARS PLpro yeast inconclusive
COc1cccc(/C=C2\SC(=S)N(N3CCOCC3)C2=O)c1OC	Cycloheximide cs 23
COc1ccc(CCC(=O)N2CCN(S(=O)(=O)c3cccc(Cl)c3)CC2)cc1	Pf growth 48h inconclusive, Pf growth 96h inconclusive (no result: NS1 inh, Shiga inhibitor, Cycloheximide cs)
CCCCCCCOc1ccc(OC(=O)c2cccnc2)cc1	Pf growth 96h inconclusive (no result: Pf growth 48h)
O=C(CCS(=O)(=O)c1ccccc1)Nc1ccc(S(=O)(=O)Nc2nccs2)cc1	none (no result: NS1 inh, Shiga inhibitor, Pf growth 48h, Pf growth 96h, Cycloheximide cs)
Cc1cccn2cc(CCNC(=O)c3cccs3)nc12	Cycloheximide cs 18.5
CCOC(=O)c1c(CN2CCOCC2)n(C)c2cc(Br)c(O)c(CN(C)C)c12	NS1 inh inconclusive, Pf growth 48h 10µM, Pf growth 96h inconclusive
O=C(COc1ccc(Cl)cc1Cl)NCCCn1ccnc1	Pf growth 48h 6.6µM (no result: Pf growth 96h)
CN(C)c1cccc(C(=O)OCC(=O)NC(=O)NCc2ccccc2)c1	none (no result: NS1 inh, Shiga inhibitor, Pf growth 48h, Pf growth 96h, Cycloheximide cs)
Cc1ccccc1Cn1c(=O)n(CCC(=O)NCc2ccc3c(c2)OCO3)c(=O)c2ccccc21	Pf growth 96h 4.7µM (no result: Pf growth 48h)
